Hits are enriched below; roughly 1.8% of the tested compounds scored in any of these assays.
HDAC3 inhib – inhibitors of human histone deacetylase 3 | O15379 | recombinant HDAC3, fluorogenic peptide/trypsin coupled, fluorescence | inhibition, % at 8.3 µM | hit rate 0.15% among 320,000; in the data active means inhibition above about 26%, passing the limit was not always enough; inconclusive means no clear call, values can overlap the other calls
Target sequence (O15379 whole entry, looked up): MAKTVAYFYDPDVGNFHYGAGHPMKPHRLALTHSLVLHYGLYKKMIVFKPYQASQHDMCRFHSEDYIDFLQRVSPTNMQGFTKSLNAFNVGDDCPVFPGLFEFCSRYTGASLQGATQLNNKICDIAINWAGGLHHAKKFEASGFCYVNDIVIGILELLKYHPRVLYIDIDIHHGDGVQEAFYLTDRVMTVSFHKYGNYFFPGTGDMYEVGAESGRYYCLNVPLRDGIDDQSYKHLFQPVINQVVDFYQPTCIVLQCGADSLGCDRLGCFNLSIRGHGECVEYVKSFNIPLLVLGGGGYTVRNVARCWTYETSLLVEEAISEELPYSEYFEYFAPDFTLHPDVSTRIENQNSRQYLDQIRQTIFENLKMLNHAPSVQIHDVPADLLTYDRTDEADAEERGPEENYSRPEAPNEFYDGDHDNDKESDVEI
GRK2 inh – blocks RNA aptamer binding to human GRK2; AID 488847; hit rate 0.59% among 330,000; bead flow cytometry, FAM-aptamer displacement from GRK2; inhibition of aptamer binding, % at 10 µM;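 active means inhibition of aptamer binding above 40%, roughly 3 SD of noise, on plates passing a quality check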;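 further: median bead fluorescence of bound FAM aptamer so fluorescent compounds give negative values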
Neddyl block – blocks human cullin neddylation; TR-FRET cullin neddylation, biochemical; inhibition, % at 25 µM; hit rate 0.58% among 360,000; AID 651699; in the data active means inhibition above about 36%
H9c2 protect – protects H9c2 cardiomyocytes from peroxide injury | H2O2 injury protection, ATPLite, 2 h | hit rate 0.63% among 360,000 | protection from H2O2 cell death, % at 20 µM;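 active means compounds giving at least 50% protection of heart cells from peroxide-induced death in the single-dose screen, raw or plate-pattern-corrected value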;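 further: 0% = DMSO wells with peroxide and 100% = DMSO wells without peroxide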
Active calls of the source: *; i = inactive; ? = inconclusive; nt = no result given; ! = not active in a repeat.

SMILES	HDAC3 inhib	GRK2 inh	Neddyl block	H9c2 protect
COc1ccc(C(=O)Oc2ccc(=O)n(-c3ccccc3)n2)cc1	76*	11	6	6
COc1ccc(C(=O)NCc2nnc(SCC(=O)NO)n2Cc2ccccc2)cc1	91*	1	1	0
CC(C)(C)c1nnc(N/N=C/c2cc(Br)ccc2O)n(N)c1=O	10	5	0	76*
COCc1cc(C)nc2sc(C(=O)N3CCCCC3)c(N)c12	11	2	-10	4
Cc1ccccc1S(=O)(=O)Cc1ccc(C(=O)NC2CCCCC2)o1	3	0	-9	4
O=C(CCNC(=O)c1ccco1)Nc1ccc(Cl)c(C(F)(F)F)c1	1	0	1	-6
COc1ccc(-c2nn3c(-c4ccco4)nnc3s2)cc1OC	3	1	2	77*
CCCCCCC(=O)N(O)C1CC(=O)N(c2ccc(Br)cc2)C1=O (stereo not drawn)	80*	2	-6	1
CSc1nc(-c2ccco2)nn1C(=O)c1ccccc1	97*	0	3	14
C=C(C)COc1ccc(-c2nc(N)ncc2Oc2ccc(OC)cc2)c(O)c1	9	1	i	-8
Cc1ccc(S(=O)(=O)N2CC(O)C[C@H]2C(=O)OCC(=O)Nc2ccc(N3CCCCC3)cc2)cc1C (stereo partly drawn)	nt	1	1	-6
COc1cc(/C=C/C(=O)CC(=O)/C=C/c2ccc(O)c(OC)c2)ccc1O	19	9	9	75*
Cc1cc(NC(=O)COC(=O)COc2ccc3c4c(c(=O)oc3c2)CCC4)no1	-11	4	20	53*
COc1ccc(CC(=O)N2CCN(c3ccccn3)CC2)cc1OC	-2	7	25	0
Cc1ccc(NS(=O)(=O)c2cc([N+](=O)[O-])ccc2N/N=C/c2sc(N3CCOCC3)nc2-c2ccccc2)c(C)c1	1	0	-14	6
Cc1nc2c(c3c1[nH]c1ccccc13)C(=O)CC(C)(C)C2	6	1	46*	20
COc1ccc(C(=O)n2cnc3ccccc32)cc1	33*	1	5	0
CC1(C)CC(=O)C2=C(C1)N(CCN1CCOCC1)C1=C(C(=O)CC(C)(C)C1)C2c1ccc(Cl)cc1	nt	0	nt	52*
COc1ccc(Nc2nc(C(=O)N3CCc4cc(OC)c(OC)cc4C3)cs2)cc1	0	0	0	74*
COc1ccc2cc3c(N)nn(C(=O)c4ccc(Cl)c([N+](=O)[O-])c4)c3nc2c1	-2	57*	0	7
CC1Nc2ncnc(N3CCN(c4ccccc4)CC3)c2N(Cc2ccc(Br)cc2)C1=O (stereo not drawn)	8	4	2	62*
CCS(=O)(=O)CCSC(=N)N	-4	0	-16	6
O=c1cc(-c2ccccc2)cc(-c2ccccc2)n1O	11	3	-32	63*
O=C(CCS(=O)(=O)c1ccc(Cl)cc1)Nc1ccccc1Br	-1	0	-5	-1
COc1ccc(OCC(=O)Nc2ccc3c(c2)nc(CCn2ccccc2=O)n3C)cc1	0	2	4	4
SMILES	HDAC3 inhib	GRK2 inh	Neddyl block	H9c2 protect
Fc1c(F)c(F)c(N/N=C/c2c[nH]c3ccccc23)c(F)c1F	32*	8	-1	-27
CC(=O)C1=C(C)NC(=O)CC1c1ccc(F)cc1 (stereo not drawn)	-1	0	16	-2
COc1ccc(-c2ccc3c(c2)S(=O)(=O)c2cccc(C(=O)N4CCN(c5ccccn5)CC4)c2C3=O)cc1OC	nt	nt	-10	88*
C[C@H](NC(=O)c1nc[nH]c1C(=O)NCc1ccc(CNC(=O)OC(C)(C)C)cc1)C(=O)OC(C)(C)C	?	0	4	-10
COc1cc(/C=C/C(=O)O)ccc1O	-7	2	4	1
COc1ccc(NC(=O)CSc2nc3ccccc3nc2N2CCCCC2)cc1	0	0	10	-4
O=c1cc(-c2c(F)c(F)c(F)c(F)c2F)oc2ccccc12	-2	0	-25	-19
COc1ccc(OC)c(CCNC(=O)CCC(=O)N2CCOc3ccc(C)cc32)c1	-3	2	2	0
O=C(Cn1cnc([N+](=O)[O-])c1)c1ccc(Cl)cc1	-1	2	-34	3
Oc1ccc(C2CNCCc3c2cc(O)c(O)c3Cl)cc1 (stereo not drawn)	-23	2	50*!	58*!
Cc1cccn2c(=O)c3cc(C(=O)NCC4CCCO4)c(=N)n(CCc4ccccc4)c3nc12 (stereo not drawn)	-33	2	nt	20
CC1=CC(=O)c2c(O)ccc(O)c2C1=O	3	46*	nt	nt
CCOC(=O)c1cc(-c2ccccc2)sc1NC(=O)C(C)OC(=O)c1cccnc1Cl (stereo not drawn)	-2	100*	12	1
O=C(NC1CC1)C1CCN(C2CCN(C(=O)c3c(F)cccc3Cl)CC2)CC1	-1	0	14	-1
CN(CC(=O)Nc1cc(S(=O)(=O)N2CCOCC2)ccc1Cl)C1CCS(=O)(=O)C1 (stereo not drawn)	-5	3	-13	0
O=C(CCc1nc2ccccc2c(=O)[nH]1)N1CCN(S(=O)(=O)c2ccccc2Br)CC1	0	0	12	71*
Oc1c(C(c2ccccc2)N2CCOCC2)ccc2ccccc12 (stereo not drawn)	nt	nt	42*	-4
S=c1[nH]nc(-c2ccccn2)n1/N=C/c1ccc(Cl)c(Cl)c1	5	0	-3	6
CCCc1cc(=O)[nH]c(SCC(=O)Nc2cccc(S(=O)(=O)N3CCOCC3)c2)n1	-2	2	18	2
O=C(N/N=C/c1ccccn1)c1[nH]c2ccc([N+](=O)[O-])cc2c1-c1ccccc1	8	2	-5	84*
Cc1ccc(S(=O)(=O)NCC(=O)N(c2ccccc2)C(C(=O)NCc2ccccc2)c2ccco2)cc1 (stereo not drawn)	nt	0	3	58*
COc1ccc(Cn2c(N)c(C#N)c3nc4ccccc4nc32)cc1OC	0	0	38*	-2
COc1cc2oc3ccc(C#Cc4ccc(N)cc4)cc3c(=O)c2cc1OC	0	2	-6	57*
O=C(O)c1ccc2c(=O)n3c(nc2c1)/C(=C/c1ccc(Cl)cc1Cl)CC3	-2	30	nt	2
COc1ccccc1N1CCN(C(=O)c2c(-c3c(F)cccc3Cl)noc2C)CC1	nt	nt	8	-1
SMILES	HDAC3 inhib	GRK2 inh	Neddyl block	H9c2 protect
Cc1cc(Br)cn2c(Cc3ccsc3)c(C3CCCCC3)nc12	nt	nt	-14	-3
O=C(NCCCO)c1c(O)c2cccc3c2n(c1=O)CCC3	0	0	-21	3
O=C(COC(=O)CCN1C(=O)/C(=C\C=C\c2ccccc2)SC1=S)Nc1cc(F)ccc1F	-2	17	-5	-6
O=C(NC1CCCCC1)C(c1ccc2ncccc2c1)N(Cc1ccc2c(c1)OCO2)C(=O)c1ccc2c(c1)OCCO2 (stereo not drawn)	6	1	3	4
COc1ccc(O)c(/C=N/Nc2nc(C)cc(-c3ccccc3)n2)c1	?	1	14	66*
CC(=NCCCn1ccnc1)c1c(-c2ccccc2)[nH]n(-c2nc3ccccc3s2)c1=O	5	0	-30	59*

High-throughput results deposited in PubChem BioAssay by several laboratories.
